Laboratory results: PubChem BioAssay (NCI)
The panel holds about 79,000 compounds, 15% with a hit somewhere; the sample as a whole holds those more often. Active and inactive are the calls of the source. No stated cut-off is given here; in the data, active means growth inhibition above about 70%; inactive means the rest.

Experiments:
[1] = NCI Yeast Anticancer Drug Screen. Data for the rad52 strain (AID 147);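 further: 0% = growth of vehicle-treated control cultures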; details: S. cerevisiae rad52 mutant growth inhibition, active compounds read high
Method in brief: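 Inhibition of yeast growth, referenced to vehicle controls, was the measured output for a strain with defective DNA damage repair.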

[2] = NCI Yeast Anticancer Drug Screen. Data for the wt1 strain (AID 149);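 further: 0% = growth of vehicle-treated wt1 cultures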; details: S. cerevisiae wt1 strain (SPY 50644) growth inhibition, active compounds read high
Method in brief: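 Compounds are added to wt1 yeast cultures. Growth is then measured. Inhibition is expressed relative to vehicle-treated controls.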

[3] = NCI Yeast Anticancer Drug Screen. Data for the rad50EPP+ strain (AID 151);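 further: 0% = growth of vehicle-treated control cultures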; details: S. cerevisiae rad50 mutant strain, active compounds read high
Method in brief: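 Genetically defined yeast (rad50EPP+, DNA damage repair alteration) is grown with compound, and inhibition of growth is expressed relative to vehicle-treated controls.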

[4] = NCI Yeast Anticancer Drug Screen. Data for the mgt1 strain (AID 153); details: S. cerevisiae mgt1 mutant growth inhibition, active compounds read high
Method in brief: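 In the mgt1 strain, test compounds were added and growth inhibition was determined relative to vehicle-treated controls.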

[5] = NCI Yeast Anticancer Drug Screen. Data for the rad50 strain (AID 155);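 further: 0% = growth of vehicle-only cultures of the same strain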; details: S. cerevisiae rad50 strain growth inhibition, active compounds read high
Method in brief: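 Inhibition values express reduced yeast growth in compound-treated cultures relative to vehicle-treated controls.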

[6] = NCI Yeast Anticancer Drug Screen. Data for the mec2-1 strain (AID 157); details: S. cerevisiae mec2-1 strain, active compounds read high
Method in brief: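 Each compound was tested on mec2-1 yeast, a strain altered in DNA damage repair or cell cycle control. Growth inhibition is reported relative to vehicle.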

[7] = NCI Yeast Anticancer Drug Screen. Data for the rad14 strain (AID 159);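 further: 0% = growth of vehicle-treated control cultures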; details: S. cerevisiae rad14 strain growth inhibition, active compounds read high
Method in brief: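 A mutant yeast strain defective in DNA damage repair is treated with compound; inhibition of its growth is scored against untreated, vehicle-exposed cultures.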

[8] = NCI Yeast Anticancer Drug Screen. Data for the sgs1 mgt1 strain (AID 161);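 further: 0% = growth of cultures given vehicle only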; details: S. cerevisiae sgs1 mgt1 strain, active compounds read high
Method in brief: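 Inhibition of yeast growth, normalised to vehicle-treated controls, is reported for a strain bearing genetic alterations in DNA damage repair.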

[9] = NCI Yeast Anticancer Drug Screen. Data for the CLN2oe strain (AID 163);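 further: 0% = growth of vehicle-only control cultures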; details: S. cerevisiae CLN2oe strain, active compounds read high
Method in brief: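 First, the altered yeast strain was treated with each compound; second, its growth was measured; finally, inhibition was derived by comparison with vehicle controls.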

[10] = NCI Yeast Anticancer Drug Screen. Data for the cln2 rad14 strain (AID 165);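 further: 0% = growth equal to vehicle treated cultures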; details: S. cerevisiae cln2 rad14 strain, active compounds read high
Method in brief: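 Test compounds were added to cln2 rad14 yeast cultures; inhibition of growth was then determined by comparison with vehicle treatment.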

[11] = NCI Yeast Anticancer Drug Screen. Data for the bub3 strain (AID 167); details: S. cerevisiae bub3 mutant strain, active compounds read high
Method in brief: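 Steps: expose the mutant yeast strain to compound; grow alongside vehicle-treated cultures; measure growth; express inhibition against the vehicle cultures.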

[12] = NCI Yeast Anticancer Drug Screen. Data for the wt2 strain (AID 169);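 further: 0% = growth of vehicle-treated yeast cultures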; details: S. cerevisiae wt2 strain growth inhibition, active compounds read high
Method in brief: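 The panel's yeast strains carry defined changes in DNA repair or cell cycle genes. Each strain is grown with compound, and growth loss is scored relative to vehicle.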

[13] = NCI Yeast Anticancer Drug Screen. Data for the sgs1 strain (AID 173);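 further: 0% = growth of vehicle-only control cultures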; details: S. cerevisiae sgs1 mutant, active compounds read high
Method in brief: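 Vehicle-treated cultures served as reference for growth inhibition of a yeast strain altered in DNA damage repair or cell cycle control after compound exposure.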

[14] = NCI Yeast Anticancer Drug Screen. Data for the mlh1 rad18 strain (AID 175); details: S. cerevisiae mlh1 rad18 strain growth inhibition, active compounds read high
Method in brief: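 Inhibition values reflect reduced growth of mutant yeast versus vehicle-treated controls following compound exposure; the mutations affect DNA damage repair.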

[15] = NCI Yeast Anticancer Drug Screen. Data for the rad18 strain (AID 177); details: S. cerevisiae rad18 mutant growth inhibition, active compounds read high
Method in brief: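 Steps: expose repair-mutant yeast to compound; measure growth; express as inhibition relative to vehicle control.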

[16] = at 5.0 µM (retest, dose inferred, filed as 0.5)
[17] = at 50.0 µM (retest, dose inferred, filed as 5.0)

Measured: growth inhibition

COC(=O)C1(C)CCc2c(ccc3ccccc23)C1=O (stereo not drawn)
inactive: [1]; at 1.2 µM -1% | [1]; at 3.7 µM 4% | [1]; at 11.0 µM 12% | [1]; at 33.0 µM 4% | [1]; at 100.0 µM 44% | [2]; at 1.2 µM 0% | [2]; at 3.7 µM -2% | [2]; at 11.0 µM -3% | [2]; at 33.0 µM -2% | [2]; at 100.0 µM -13% | [3]; at 1.2 µM -1% | [3]; at 3.7 µM 13% | [3]; at 11.0 µM 28% | [3]; at 33.0 µM 23% | [3]; at 100.0 µM 49% | [4]; at 1.2 µM -1% | [4]; at 3.7 µM 0% | [4]; at 11.0 µM -1% | [4]; at 33.0 µM -2% | [4]; at 100.0 µM 30% | [5]; at 1.2 µM -1% | [5]; at 3.7 µM 6% | [5]; [16] -13% | [5]; at 11.0 µM 13% | [5]; at 33.0 µM -87% | [5]; [17] 29% | [5]; at 50.0 µM 39.9% | [5]; at 100.0 µM 42% | [6]; at 1.2 µM 1% | [6]; at 3.7 µM -1% | [6]; [16] -14% | [6]; at 11.0 µM -2% | [6]; at 33.0 µM 0% | [6]; [17] -17% | [6]; at 50.0 µM 27.1% | [6]; at 100.0 µM 13% | [7]; at 1.2 µM -1% | [7]; at 3.7 µM 4% | [7]; at 11.0 µM 12% | [7]; at 33.0 µM 14% | [7]; at 100.0 µM 19% | [8]; [16] -5% | [8]; [17] 47% | [8]; at 50.0 µM 64.3% | [9]; at 1.2 µM -4% | [9]; at 3.7 µM 4% | [9]; at 11.0 µM 6% | [9]; at 33.0 µM 11% | [9]; at 100.0 µM 15% | [10]; [16] -10% | [10]; [17] 12% | [10]; at 50.0 µM 1.75% | [11]; at 1.2 µM 37% | [11]; at 3.7 µM 49% | [11]; [16] 40% | [11]; at 11.0 µM 57% | [11]; at 33.0 µM 65% | [12]; at 1.2 µM -5% | [12]; at 3.7 µM -2% | [12]; at 11.0 µM 9% | [12]; at 33.0 µM -5% | [13]; at 1.2 µM -14% | [13]; at 3.7 µM 3% | [13]; at 11.0 µM 16% | [13]; at 33.0 µM 34% | [13]; at 100.0 µM 67% | [14]; [16] -11% | [14]; [17] 57% | [14]; at 50.0 µM 26.5% | [15]; at 1.2 µM -5% | [15]; at 3.7 µM 6% | [15]; at 11.0 µM 10% | [15]; at 33.0 µM 7% | [15]; at 100.0 µM 53%
active: [11]; [17] 78% | [11]; at 50.0 µM 81% | [11]; at 100.0 µM 75% | [12]; at 100.0 µM 80%
